Laboratory results published in PubChem BioAssay AID602288 (National Center for Advancing Translational Sciences (NCATS), 2012).
Results filed as inconclusive are left out. A call without a number means that no potency is given here. The source made the active and inactive calls. Calls come from the whole dose curve; as a rule, active = well fitted cell-killing curve with a large enough effect (not every such curve was filed as active); inconclusive = small, poorly fitted or top-dose-only effect, or another doubt; inactive = no such curve, though single readings can be large or run the other way.

Assay: qHTS Assay for Agonists of the Relaxin Receptor RXFP1: Cytotoxicity SAR
Conditions: HEK293-RXFP1 viability, ATPLite luminescence, 72 h; series mostly up to 78.1 µM
Excerpt: The relaxin hormone is involved in the variety of biological functions in normal tissues and diseases. The role of relaxin is well-established in female reproduction and parturition, mammary gland and endometrial development, maintenance of myometrial quiescence during pregnancy. Relaxin signaling through its G protein-coupled receptor (GPCR) RXFP1 results in ECM remodeling through regulation of collagen deposition, cell invasiveness, proliferation and overall tissue homeostasis. […] Recombinant human relaxin (rhRlx) is currently being tested in clinical trials as a protective agent in congestive heart failure, in treating severe preeclampsia, and as an anti-fibrotic agent in systemic sclerosis. In the primary screen, upon relaxin binding RXFP1 activation leads to the activation of adenylate cyclase (AC) via Gs. cAMP will activate PKA, which phosphorylates many signaling proteins. Thus, detection of cAMP increase is an easy and reliable indication of relaxin receptor activation. To screen for agonists of the relaxin receptor, a HEK293T cell line stably transfected with RXFP1 was used. RXFP1 activation was assayed by changes in cAMP levels as detected with a time-resolved fluorescence energy transfer (TR-FRET) cAMP detection kit. We conducted this followup assay to measure the effect of the lead candidates on cell health by measuring ATP levels (ATPLite). NIH Chemical Genomics Center [NCGC] NIH Molecular Libraries Probe Production Centers Network [MLPCN] MLPCN Grant: R03 MH085705-01A1 Assay Submitter (PI): Alexander Agoulnik
In this assay, the luciferase enzyme catalyzes the conversion of the added substrate D-luciferin to oxyluciferin and light with ATP. Thus, the emitted light is proportional to the ATP concentration. To evaluate the cytotoxic properties of the compounds, HEK293-RXFP1 cells were incubated with compounds for 72 h in growth media (DMEM 10% FBS, 1x Pen/Strep, 0.5 mg/mL G418) in 384-well format. After compound incubation, the levels of ATP in each well were measured with the addition of the ATPLite assay reagent.

Row | SMILES | Potency
1 | O=C(NCc1ccco1)c1ccccc1NC(=O)c1ccccc1NC(=O)C1CCCCC1 | inactive
2 | O=C(Nc1cccc(C(F)(F)F)c1)c1ccccc1NC(=O)C1CCCC1 | inactive
3 | CCOc1ccccc1C(=O)NCCC(=O)Nc1cccc(S(=O)(=O)C(F)(F)F)c1 | inactive
4 | CN(C)CCOc1ccccc1C(=O)Nc1ccccc1C(=O)Nc1cccc(C(F)(F)F)c1 | inactive
5 | CCOc1ccccc1C(=O)Nc1sccc1C(=O)Nc1cccc(S(=O)(=O)C(F)(F)F)c1 | 7.47 µM (active)
6 | COCCNc1ccccc1C(=O)Nc1cccc(C(F)(F)F)c1 | 29.7 µM (active)
7 | O=C(Nc1cccc(C(F)(F)F)c1)c1ccccc1NC(=O)C1CCCCCC1 | 5.93 µM (active)
